Source: PMC5540273 (PLoS ONE, 2017)

system: FLT4; settings: concentration: 1 μM,replicates: in singlicate; n = 1
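Note: KINOMEscan kinase panel screen.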

**Q.** How did the “%Inh” value turn out when `CNC(=O)c1ccccc1Sc1ccc2c(/C=C/c3ccccn3)n[nH]c2c1` was run?
**A.** Its value is 100%.

**Q.** Which “%Inh” value does the source give for `Nc1nc(Nc2ccccc2)cc(-c2ccc3c(N)n[nH]c3c2)n1` [GSK2225749] here?
**A.** The value was 9%.

**Q.** How did the “%Inh” value turn out when `CCN(CC)CCCCNc1ncc2cc(-c3c(Cl)cccc3Cl)c(NC(=O)NC(C)(C)C)nc2n1` was run?
**A.** The value was 83%.

**Q.** With `Cc1cc(C(=O)Nc2ccc(Oc3ccc4nc(NC(=O)C5CC5)cn4n3)cc2)nn1-c1ccccc1` as the compound, how does the “%Inh” value read?
**A.** The value was 94%.

**Q.** `CN(C)CC(O)COc1ccc(Nc2nccc(-c3cnn4nc(N5CCOCC5)ccc34)n2)cc1` (stereo not drawn) [GW767488] was tested. Which “%Inh” value did it give?
**A.** Its value is 24%.

**Q.** How did the “%Inh” value turn out when `Cl.Cl.Nc1nc(-c2ccc3c(N)n[nH]c3c2)cc(N2CCCC(NC(=O)c3ccccc3)C2)n1` (stereo not drawn) [GSK2286775] was run?
**A.** The value was 0%.

**Q.** How did the “%Inh” value turn out when `CN(C)CCOc1ccc(-c2cc(-c3c[nH]nc3-c3ccccn3)ccn2)cc1` [GW835314] was run?
**A.** Its value is 11%.

**Q.** `C[C@@H]1CCN(C(=O)CC#N)C[C@@H]1N(C)c1ncnc2[nH]ccc12` was tested. Which “%Inh” value did it give?
**A.** Its value is 0%.

**Q.** `Cl.Cl.NC[C@H](CC1CCCCC1)NC(=O)c1cc(Br)c(-c2ccnc3[nH]ccc23)s1` [GSK1581427] was tested. Which “%Inh” value did it give?
**A.** The value was 22%.

**Q.** `Cl.Cl.NC[C@H](Cc1ccc(C(F)(F)F)cc1)NC(=O)c1cc(Br)c(-c2ccnc3[nH]ccc23)s1` [GSK1487252] was tested. Which “%Inh” value did it give?
**A.** Its value is 54%.

**Q.** Which “%Inh” value does the source give for `Cl.Oc1cc(-c2nc(-c3ccccc3)[nH]c2-c2ccncc2)ccc1Cl` [SB-386023] here?
**A.** The value was 8%.

**Q.** With `C[C@H]1Oc2cc(cnc2N)-c2c(nn(C)c2C#N)CN(C)C(=O)c2ccc(F)cc21` as the compound, how does the “%Inh” value read?
**A.** The value was 0%.

**Q.** Which “%Inh” value does the source give for `C[C@@H](Oc1cc(-c2cnn(C3CCNCC3)c2)cnc1N)c1c(Cl)ccc(F)c1Cl` here?
**A.** The value was 4%.

**Q.** For `CCn1c(-c2nonc2N)nc2c(C#CC(C)(C)O)nc(OCCN)cc21.Cl.Cl` [GSK902056], which “%Inh” value is on record?
**A.** The value was 0%.

**Q.** How did the “%Inh” value turn out when `CCN(CC)CCOc1ccc(Nc2ncc3cc(-c4c(Cl)cccc4Cl)c(=O)n(C)c3n2)cc1` [SB-601273] was run?
**A.** Its value is 95.8%.

system: FRK; settings: concentration: 1 μM,replicates: in singlicate; n = 1

**Q.** How did the “%Inh” value turn out when `C=CC(=O)Nc1cc2c(Nc3ccc(F)c(Cl)c3)ncnc2cc1OCCCN1CCOCC1` [GW781483] was run?
**A.** The value was 30%.

**Q.** With `CC(C)Nc1cc(-c2ccc3c(N)n[nH]c3c2)nc(N)n1` [GSK2221681] as the compound, how does the “%Inh” value read?
**A.** The value was 3%.

**Q.** For `COc1ccc(C[C@@H](CN)NC(=O)c2cc(Br)c(-c3ccnc4[nH]ccc34)s2)cc1.Cl.Cl` [GSK1389063], which “%Inh” value is on record?
**A.** The value was 29%.

**Q.** With `Cc1occc1-c1nc(N)c(OC[C@@H](N)Cc2c[nH]c3ccccc23)cc1-c1cc2c(C)n[nH]c2cn1` [GSK1660450] as the compound, how does the “%Inh” value read?
**A.** The value was 75%.

**Q.** For `Cc1ccc2c(-c3ccncc3)c(-c3ccc(F)cc3)nn2c1.Cl` [GW461484], which “%Inh” value is on record?
**A.** The value was 20%.

**Q.** Which “%Inh” value does the source give for `O=C(NCCCN1CCOC1=O)c1cnc(NCc2cc(Cl)ccc2Cl)nc1NC1CCCC1` here?
**A.** Its value is 18%.

**Q.** How did the “%Inh” value turn out when `Cc1n[nH]c2ccc(-c3cc(OC[C@@H](N)Cc4ccccc4)cnc3-c3ccoc3)cc12.O=C(O)C(F)(F)F.O=C(O)C(F)(F)F` [GSK507358] was run?
**A.** Its value is 0%.

**Q.** How did the “%Inh” value turn out when `Cc1cc2cn[nH]c2cc1-c1cccc2c(N)c(C(N)=O)nnc12` was run?
**A.** The value was 31%.

**Q.** Which “%Inh” value does the source give for `NC(=O)c1cc(-c2ccccc2)cc2c(C3CCNCC3)c[nH]c12` [GSK301362] here?
**A.** The value was 2%.

**Q.** Which “%Inh” value does the source give for `Cc1ccc(-n2nc(C(C)(C)C)cc2NC(=O)Nc2ccc(OCCN3CCOCC3)c3ccccc23)cc1` [GW839464] here?
**A.** The value was 48%.

**Q.** Which “%Inh” value does the source give for `CC(C)N1C(=O)Cc2cc(Nc3ncc(C(F)(F)F)c(NCc4cccc(S(C)(=O)=O)c4)n3)ccc21` here?
**A.** The value was 0%.

**Q.** How did the “%Inh” value turn out when `O=C(NCCNc1ccnc(NCc2ccc(F)cc2)n1)c1cc2ccccc2s1` [GSK1379944] was run?
**A.** The value was 15%.

**Q.** For `CNC(=O)c1ccccc1Sc1ccc2c(/C=C/c3ccccn3)n[nH]c2c1`, which “%Inh” value is on record?
**A.** The value was 0%.

**Q.** With `Nc1nc(Nc2ccccc2)cc(-c2ccc3c(N)n[nH]c3c2)n1` [GSK2225749] as the compound, how does the “%Inh” value read?
**A.** Its value is 0%.

**Q.** `CCN(CC)CCCCNc1ncc2cc(-c3c(Cl)cccc3Cl)c(NC(=O)NC(C)(C)C)nc2n1` was tested. Which “%Inh” value did it give?
**A.** The value was 96.2%.

**Q.** Which “%Inh” value does the source give for `Cc1cc(C(=O)Nc2ccc(Oc3ccc4nc(NC(=O)C5CC5)cn4n3)cc2)nn1-c1ccccc1` here?
**A.** Its value is 0%.

**Q.** `CN(C)CC(O)COc1ccc(Nc2nccc(-c3cnn4nc(N5CCOCC5)ccc34)n2)cc1` (stereo not drawn) [GW767488] was tested. Which “%Inh” value did it give?
**A.** Its value is 0%.

**Q.** For `Cl.Cl.Nc1nc(-c2ccc3c(N)n[nH]c3c2)cc(N2CCCC(NC(=O)c3ccccc3)C2)n1` (stereo not drawn) [GSK2286775], which “%Inh” value is on record?
**A.** The value was 0%.
